# NF-kB neuron act: raises NF-kB expression in human neuronal cells; hit rate 1.6% among 190,000; AID 1239; NF-kB reporter expression; active compounds read high; fold change at 12.5 µM; in the data active = fold change above about 3.3
# STAT1 activator: activators of IFN-gamma induced STAT1 signaling; NIH 3T3 STAT1-luciferase reporter, luminescence; 100% = IFN-gamma alone, no compound; activation (% of control), % at 5.5 µM; hit rate 2.6% among 200,000;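 active = activation above the screen-wide mean activation plus 3 SD, cut at about 130% in these data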;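 also: raw ratio to IFN-gamma control signal so 100% means no change and 0% no light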
# Hsp70 act: switches on Hsp70 transcription. activation, % at 10 µM. HeLa Hsp70 promoter luciferase reporter, luminescence; scaled: vehicle 0, proteasome-inhibitor control 100%. hit rate 0.04% among 200,000;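 active = activation above the mean across all tested compounds plus 3 SD, cutoff set per campaign, cut at about 5.5% in these data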;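 also: 100% = MG132 at 30 µM as the positive control and 0% = DMSO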
# APP transl inh: APP translation inhibition | SH-SY5Y APP 5'UTR-luciferase reporter, luminescence | inhibition, % at 2 µM | hit rate 0.82% among 190,000 | AID 1285;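 active = inhibition above a set limit, derived from the sample mean plus 3 SD, cut at about 45% in these data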
# APP 5'UTR act: APP 5'UTR luciferase reporter activation; activation, % at 2 µM; hit rate 1% among 190,000; AID 1276; SH-SY5Y APP 5'UTR luciferase reporter, luminescence; zero percent = DMSO vehicle wells;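 active = activation above a set limit, based on mean plus 3 SD of controls, cut at about 140% in these data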
# Wee1 degr inh: human Wee1 degradation inhibition, primary screen; P30291; HeLa Luc-Wee1K328M stability, luciferase luminescence; 100% = proteasome inhibitor MG132 effect; reporter increase, % at 5 µM; hit rate 1.2% among 220,000; AID 1321;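 active = activation above the mean of all tested compounds plus 3 SD, set per screening run, cut at about 8.8% in these data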;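 also: cells exposed to compound for 20 h before luminescence read; 0% = DMSO alone and 100% = MG132 at 30 µM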
# Target sequence (P30291 whole entry K328M): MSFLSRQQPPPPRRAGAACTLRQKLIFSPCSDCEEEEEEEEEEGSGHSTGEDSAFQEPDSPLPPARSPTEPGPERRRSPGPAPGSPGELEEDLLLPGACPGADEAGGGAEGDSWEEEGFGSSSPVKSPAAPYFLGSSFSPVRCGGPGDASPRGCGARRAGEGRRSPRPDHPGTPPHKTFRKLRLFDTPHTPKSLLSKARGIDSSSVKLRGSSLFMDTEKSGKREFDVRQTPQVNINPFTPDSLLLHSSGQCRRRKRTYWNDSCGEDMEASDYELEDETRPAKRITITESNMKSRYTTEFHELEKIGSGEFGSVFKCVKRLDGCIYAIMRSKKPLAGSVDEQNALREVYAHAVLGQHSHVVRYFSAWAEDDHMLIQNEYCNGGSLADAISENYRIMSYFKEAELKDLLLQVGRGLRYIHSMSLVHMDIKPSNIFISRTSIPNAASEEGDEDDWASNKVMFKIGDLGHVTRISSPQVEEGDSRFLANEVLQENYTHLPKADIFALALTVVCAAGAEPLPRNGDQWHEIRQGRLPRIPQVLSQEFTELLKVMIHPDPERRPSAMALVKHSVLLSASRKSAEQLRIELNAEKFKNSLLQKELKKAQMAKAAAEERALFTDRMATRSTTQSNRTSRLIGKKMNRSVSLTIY
# An asterisk follows results filed as active; . = no result given. This is a sample that favours compounds with a hit; in the whole collection about 4.8% have one here.
SMILES,NF-kB neuron act,STAT1 activator,Hsp70 act,APP transl inh,APP 5'UTR act,Wee1 degr inh
CSc1ccc(C(=O)/C=C/c2ccc(N)cc2)cc1,10*,113.5,-0.1,-116.8,116.8,1.4
COc1ccc(C(=O)Cn2nnc(-c3ccccc3F)n2)cc1,1.55,102.3,-0.3,-24.9,24.9,5.0
CCc1ccc(CNc2ccc3c(c2)ncn3C)cc1,2.37,148.1*,0.0,-102.3,102.4,5.4
CCn1c(SCC(=O)NC(=O)NCc2ccco2)nc2sc(C)c(C)c2c1=O,0.92,92.7,-0.3,-3.3,3.3,9.8*
Cc1ccccc1C(=O)NC1CC2CCC(C1)N2Cc1ccccc1 (configuration not stated),1.03,105.1,0.1,9.2,-9.2,0.4
COc1ccc(C(=O)NCCSc2ccccn2)cc1,3.92*,152.9*,-0.2,-242.2,242.2*,6.0
O=C(NC1CCCCC1)N1CCc2ccccc21,2.37,129.4*,0.2,-52.0,52.0,-0.9
Oc1ccc(CN2CCc3ccccc3C2)c2cccnc12,5.19*,93.5,-0.2,86.8*,-86.8,-1.5
O=C(NCC1CCCO1)c1cc(-c2ccccc2)on1 (configuration not stated),7.79*,139.7*,3.4,-32.8,32.8,2.7
Cc1ccc(NC(=O)/C=C/c2ccc3c(c2)OCO3)nc1,0.97,121.4,0.1,-152.3,152.3*,0.3
COc1ccc(NS(=O)(=O)c2ccc(N)c(C(=O)O)c2)cc1,0.99,100.0,-0.4,0.3,-0.3,-0.6
CC(C)(CO)NCc1cc(Br)ccc1OCc1ccccc1,1.06,103.3,-0.3,13.2,-13.2,0.7
CCn1c(CCNC(=O)c2ccc(OC)cc2)nnc1SCC(=O)Nc1ccccc1F,1.08,106.7,0.0,-10.2,10.2,2.7
O=C1c2ccccc2C(=O)N1CCCCON1C(=O)c2ccccc2C1=O,1.38,101.1,0.0,21.6,-21.6,1.3
CC(Sc1nc2ccccc2s1)C(=O)N1CCOCC1 (configuration not stated),1.75,103.9,-0.2,-4.7,4.7,1.5
O=C(NC1CCN(Cc2ccccc2)CC1)c1ccc(Cn2c(=S)[nH]c3ccc(N4CCOCC4)cc3c2=O)cc1,1.49,110.1,-0.2,-50.9,50.9,-0.5
CC/C(C)=N/N1C(=O)c2ccccc2NC1(C)CC (configuration not stated),1.14,101.1,0.1,-13.2,13.2,-1.8
O=C(Nc1ccc2c(c1)C(=O)NC2=O)c1ccc(Cl)s1,1.08,110.9,-0.3,-12.8,12.8,-3.8
O=C(OCCNc1nc(-c2ccccc2)nc2ccccc12)c1cccnc1,0.91,94.9,-0.2,10.3,-10.3,-0.3
CCOC(=O)c1c(NC(C)=O)sc2c(O)c(Br)cc(Br)c12,1.24,109.4,-0.3,-10.2,10.2,-0.3
CN1C(=O)/C(=C\C=C2/CCCN2C)N(C)C1=S,5.7*,128.0,-0.2,-11.2,11.2,0.6
Nc1sc2c(c1C(=O)NC1CCS(=O)(=O)C1)CCCC2 (configuration not stated),1.04,100.4,0.3,0.9,-0.9,0.5
COc1ccc2c(CC(=O)Nc3nc(C)cs3)coc2c1,1.54,105.1,-0.2,-50.7,50.7,0.1
O=C(Cc1ccccc1)N(c1ccc(F)cc1)C1C=CS(=O)(=O)C1 (configuration not stated),1.21,106.8,-0.4,6.5,-6.5,1.2
CCOC(=O)c1cnc(Nc2nc3ccccc3o2)nc1C,3.47*,58.7,-0.1,-104.4,104.4,2.1
SMILES,NF-kB neuron act,STAT1 activator,Hsp70 act,APP transl inh,APP 5'UTR act,Wee1 degr inh
CC(C)CC1C(C#N)=C(N)SC(N)=C1C#N,0.97,103.1,0.0,-4.6,4.6,3.3
O=C1/C(=C\c2ccc3ccccc3c2)CCCc2ccccc21,4.83*,121.1,-0.2,-41.4,41.4,3.9
O=C(Nc1nc2ccccc2c(=O)s1)c1ccco1,.,.,.,.,.,10.2*
Cc1cc(C)nc(SCC(=O)NN)n1,1.11,101.3,0.2,-1.7,1.7,-2.8
CC1(C)CC2(C)Nc3ccccc3N2C(=S)N1 (configuration not stated),1.06,97.2,-0.1,0.1,-0.1,0.9
Cc1ccc(-c2nc3ccccn3c2C=O)cc1,3.1,132.3*,0.5,-57.5,57.5,0.2
O=C(N/N=C/c1ccc(OCc2ccccc2)cc1)c1cccs1,1.66,140.3*,0.3,-4.1,4.1,-1.1
COc1cccc(NC(=O)Nc2nccc(C)n2)c1,4.1*,69.0,0.0,-109.3,109.3,-2.1
Clc1ccccc1-c1nnc(-c2cccs2)o1,5.98*,142.6*,0.3,-182.4,182.4*,10.2*
CNc1oc(-c2cccs2)nc1C#N,1.31,105.3,-0.1,-4.2,4.2,0.2
COc1ccc2nc3cccc(OC)c3nc2c1,0.95,129.3*,-0.1,-6.8,6.8,2.4
COc1cccc(C(=O)NCCSc2ccc(F)cc2)c1,4.76*,138.5*,0.4,-47.2,47.2,2.0
O=C(CN1C(=O)CCC1=O)Nc1nc(-c2ccc3ccccc3c2)cs1,1.9,138.2*,-0.1,5.1,-5.1,-3.6
O=C(Nc1ccc(-c2csc(-c3ccccc3)n2)cc1)c1ccccc1,1.02,104.6,0.1,0.3,-0.3,-2.3
O=C(CCn1c(=O)[nH]c2ccsc2c1=O)N1CCN(c2cccc(Cl)c2)CC1,0.77,99.3,-0.4,3.4,-3.4,-0.8
CCn1c(/C=C/c2ccccc2)nc2ccccc21,6.99*,132.9*,-0.2,-204.8,204.8*,-1.5
CCc1ccc(C2C(C#N)=C(N)SC(N)=C2C#N)s1,1.06,94.9,0.2,3.4,-3.4,-0.4
NC(=O)c1ccccc1NC(=O)/C=C/C(=O)O,2.67,96.7,-0.2,-13.6,13.6,0.1
CC(C)(C)c1ccc(-c2nc(C#N)c(NCc3ccncc3)o2)cc1,2.33,131.2*,0.8,.,.,0.8
O=c1[nH]nc2n1CCCCC2,1.19,105.0,-0.1,-9.4,9.4,1.0
c1ccc2oc(C3=NNC(=NC4CC4)SC3)cc2c1,2.44,117.2,-0.3,.,.,15.0*
CCOC(=O)c1c(CN(C)C)n(-c2ccccc2)c2cc(Br)c(OC)cc12,0.65,102.4,-0.2,0.0,0.0,0.2
Fc1ccccc1CSc1ccc(-c2ccco2)nn1,4.94*,124.8,0.2,-63.9,63.9,3.2
O=C(NC1CCCCC1)c1cc(-c2ccco2)on1,2.59,129.9*,0.1,-60.1,60.1,-0.6
CC1C(=O)NN=C1C(=O)N/N=C/c1ccco1 (configuration not stated),1.19,91.4,-0.2,72.0*,-72.0,-1.9
O=C(c1ccc(COc2c(F)c(F)c(F)c(F)c2F)o1)N1CCOCC1,1.09,95.9,0.2,-3.8,3.8,-0.6
CN(c1nc(-c2ccc(Br)cc2)cs1)C1CCS(=O)(=O)C1 (configuration not stated),1.88,129.7*,-0.3,-13.7,13.7,4.7
Cc1c(Cl)cccc1NC(=O)C1CCCCC1,0.9,97.5,-0.2,1.9,-1.9,-0.9
COCCCNc1oc(-c2ccccc2F)nc1C#N,1.31,95.9,0.1,-16.1,16.1,4.9

# Screening results: PubChem BioAssay, several laboratories
